# Several values for one entry are separate records, joined by “and”; a condition that tells them apart may be missing. Equal values may be shown once. Inconclusive results are not listed. A call without a number means that no potency is given here. A structure can be active in one record and inactive in another. Activity calls are given as the source filed them. Unless noted, calls come from the whole dose curve; as a rule, active = well fitted curve in the direction sought with a large enough effect; inconclusive = small, poorly fitted or top-dose-only effect, or another doubt; inactive = no such curve, though single readings can be large; an effect the other way counts as inactive or inconclusive.
# What was measured:
# [1] = qHTS assay to identify small molecule inhibitors of chordoma cells - UCH-2 (AID 1259356); conditions: UCH-2 chordoma viability, CellTiter-Glo ATP luminescence, 48 h; series mostly up to 46.1 µM
# [2] = P-glycoprotein substrates identified in KB-8-5-11 adenocarcinoma cell line, qHTS therapeutic library screen (AID 1346987); conditions: KB-8-5-11 (P-gp overexpressing) viability, CellTiter-Glo, 72 h; series mostly up to 44.5 µM; note: nearly all actives have a fitted effect of over 65% in size; note: potency is the fitted concentration of half-maximal effect
# Outline: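 Luminescence from CellTiter-Glo, read 5 min after addition, quantified survival of KB-8-5-11 (P-gp-overexpressing) cells exposed to compounds for 72 h. AC50 was derived from concentration-response curves.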
# [3] = Identifying Small Molecule Inhibitors of Pancreatic Cancer Stem Cells (SN12C, Adherent) (AID 1259358); conditions: viability/growth inhibition; series mostly up to 46.1 µM;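 note: cell survival measured after 48 h of compound exposure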; note: potency is the fitted concentration of half-maximal effect
# Excerpt: Progenitor-like cancer cells, often referred to as cancer stem cells (CSC), are believed to be the drivers of therapeutic resistance and rapid recurrence. CSCs are postulated to reside in specific niches characterized by low oxygen tension, limited nutrient supply, and high redox load. Selectively targeting CSC, alone or in combination with cytotoxic agents, as a means to produce durable remissions is an appealing concept. Modeling these cells in in vitro setting is an important step in finding new therapies and/or targets. Multiple reports highlight that forcing cells in culture into 3-dimensionaly architectures (spheroids) re-establishes key progenitor-like transcriptional signatures. Pancreatic cancer is among the diseases with the most dismal outlook which is driven, largely, by recurance following front-line therapies. […] In hopes of deriving new insight into the targeting of these pancreatic CSCs we examined three established pancreatic cancer cell lines in cytotoxicity assays versus a collection of approved and investigational drugs. Importantly, we screened these lines as traditional monolayer (2D) and spheroid (3D) formats to gain an appreciation of agents with differential activity.
# Multicellular tumor spheroids from Panc1, MiaPaCa-2, and the primary low-passage tissue culture line SB.06 were seeded in stem cell media (SCM) in nonadherent 6-well plates coated with hydrogel (Corning Life Sciences, Chelmsford, Mass) and pancreatic spheres generated for 14 days before screening. Cells were seeded into 1536-well solid-bottom white tissue culture treated Greiner Bio One Plates (789173-F) using a MultiDrop Combi (Thermofisher Scientific) dispenser and a small sterile cassette. One column was media alone to be used as a :"no cells" control. The plates were then covered with sterilized stainless steel gasketed lids from Kalypsys. After allowing cells to attach for 4 hours, 23 nL of test compound or control (negative control DMSO and positive control 9.2 uM Bortezomib-final) were added from a 1536-well polypropylene compound source plate to each well using a 1536 head pin tool from Kalypsys. Cells were then incubated for 48 hours at 37C, 95% relative humidity and 5% CO2. After 48 hours, plates were removed from the incubator and 3 uL of CellTiter-Glo (Promega) was added using an Aurora Flying Reagent Dispenser Bioraptor. Plates were incubated at room temperature for 10 minutes prior to reading the luminescence on the Viewlux (PerkinElmer). The relative luciferase units are used to calculate the percent activity using the activity of DMSO in the cells and no cells columns for normalization of no inhibition and full inhibition respectively.
# [4] = P-glycoprotein substrates identified in KB-3-1 adenocarcinoma cell line, qHTS therapeutic library screen (AID 1346986); conditions: KB-3-1 parental cells viability, CellTiter-Glo, 72 h; series mostly up to 44.5 µM; note: nearly all actives have a fitted effect of over 60% in size
# Outline: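 Viability read by CellTiter-Glo after 72 h compound exposure in dose-response of KB-3-1 and KB-8-5-11 (P-gp-high) cells. Hits needed AC50 < 10 uM, >50% maximum response and curve class -1.1 to -2.4. Cherry-picks retested ± tariquidar, including pcDNA/MDR-19 HEK-293 pair.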
# [5] = Natriuretic polypeptide receptor (hNpr1) antagonism - Pilot counterscreen GloSensor control cell line (AID 1347045; calls by dose curve); conditions: HEK293 cGMP GloSensor cells, SNP-stimulated luminescence, 20 min; series mostly up to 38.3 µM
# Outline: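 Cells were first seeded and incubated overnight at 37C, then loaded with 2% GloSensor substrate for 2 h. Compounds were added for 30 min at room temperature, followed by a baseline read, 50 uM SNP and a final read after 20 min.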
# [6] = Identifying Small Molecule Inhibitors of Pancreatic Cancer Stem Cells (A278, Adherent) (AID 1259361); conditions: series mostly up to 46.1 µM;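 note: viability read after 48 h compound exposure; nearly all actives have a fitted effect of over 35% in size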
# Outline: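 Pre-formed 14-day tumor spheroids or adherent cells dosed and incubated 48 h, 37C, 5% CO2. Viability assessed by CellTiter-Glo.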
# [7] = Identifying Small Molecule Inhibitors of Pancreatic Cancer Stem Cells (A2780, Spheroid) (AID 1259357); conditions: A2780 spheroid viability;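 note: spheroids pre-formed over 14 days in stem cell medium on hydrogel; potency is the fitted concentration of half-maximal effect; compound exposure lasted 48 h before the ATP luminescence read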
# Outline: (§1)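 Endpoint: ATP-based luminescence, 48 h drug exposure. Bortezomib at 9.2 uM final as full-kill control; DMSO vehicle as negative control; activity normalized between vehicle and cell-free wells.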
# [8] = Identifying Small Molecule Inhibitors of Pancreatic Cancer Stem Cells (Panc1, Spheroid) (AID 1259359); conditions: Panc1 spheroid cancer stem cell viability;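 note: potency is the fitted concentration of half-maximal effect; compound exposure lasted 48 h before reading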
# Excerpt: Progenitor-like cancer cells, often referred to as cancer stem cells (CSC), are believed to be the drivers of therapeutic resistance and rapid recurrence. CSCs are postulated to reside in specific niches characterized by low oxygen tension, limited nutrient supply, and high redox load. Selectively targeting CSC, alone or in combination with cytotoxic agents, as a means to produce durable remissions is an appealing concept. Modeling these cells in in vitro setting is an important step in finding new therapies and/or targets. Multiple reports highlight that forcing cells in culture into 3-dimensionaly architectures (spheroids) re-establishes key progenitor-like transcriptional signatures. Pancreatic cancer is among the diseases with the most dismal outlook which is driven, largely, by recurance following front-line therapies. […]
# Multicellular tumor spheroids from Panc1, MiaPaCa-2, and the primary low-passage tissue culture line SB.06 were seeded in stem cell media (SCM) in nonadherent 6-well plates coated with hydrogel (Corning Life Sciences, Chelmsford, Mass) and pancreatic spheres generated for 14 days before screening. […] Plates were incubated at room temperature for 10 minutes prior to reading the luminescence on the Viewlux (PerkinElmer). […]
# [9] = Identifying Small Molecule Inhibitors of Pancreatic Cancer Stem Cells (Panc1, Adherent) (AID 1259362); conditions: Potency: viability; series mostly up to 46.1 µM; note: potency is the fitted concentration of half-maximal effect
# Outline: as §1
# [10] = Identifying Small Molecule Inhibitors of Pancreatic Cancer Stem Cells (SN12C, Spheroid) (AID 1259360); conditions: series mostly up to 46.1 µM
# Outline: as §1
smiles,measurement,setting,value
Cc1cn([C@H]2C[C@H](N=[N+]=[N-])[C@@H](CO)O2)c(=O)[nH]c1=O,outcome,[1],inactive
COc1cc2nc(N3CCN(C(=O)C4COc5ccccc5O4)CC3)nc(N)c2cc1OC (centres undefined),outcome,[1],inactive
same,Potency,[2],inactive
CC1(CN2CCC(n3c(=O)[nH]c4ccccc43)CC2)OCc2ccccc2-n2cccc21 (centres undefined),outcome,[1],inactive
same,Potency,[3],inactive
NCCc1cnc[nH]1,outcome,[1],inactive
same,outcome,[4],inactive
same,Potency,[2],inactive
same,Potency,[5],inactive
Cc1cnc(C(=O)NCCc2ccc(S(=O)(=O)NC(=O)NC3CCCCC3)cc2)cn1,outcome,[1],inactive
Nc1nnc(-c2cccc(Cl)c2Cl)c(N)n1,outcome,[1],inactive
CC(C)(Oc1ccc(C2CC2(Cl)Cl)cc1)C(=O)O (centres undefined),outcome,[1],inactive
same,outcome,[4],inactive [at 93.4 µM]
same,Potency,[5],inactive
CC1COc2c(N3CCN(C)CC3)c(F)cc3c(=O)c(C(=O)O)cn1c23 (centres undefined),outcome,[1],inactive
same,outcome,[4],inactive
CC(C(=O)O)c1cccc(C(=O)c2ccccc2)c1 (centres undefined),outcome,[1],inactive
O=c1c(O)c(-c2ccc(O)c(O)c2)oc2cc(O)cc(O)c12,outcome,[1],inactive
same,IC50 (viability decrease),[6],29.6 µM (active)
same,Potency,[5],inactive
CN(CCOc1ccc(NS(C)(=O)=O)cc1)CCc1ccc(NS(C)(=O)=O)cc1,outcome,[1],inactive
Cc1ccc(-c2cc(C(F)(F)F)nn2-c2ccc(S(N)(=O)=O)cc2)cc1,outcome,[1],inactive
same,outcome,[4],inactive
Cn1c(=O)c2c(ncn2C)n(C)c1=O,outcome,[1],inactive
CS(=O)(=O)CCNCc1ccc(-c2ccc3ncnc(Nc4ccc(OCc5cccc(F)c5)c(Cl)c4)c3c2)o1,outcome,[1],inactive
same,Potency,[7],16.6 µM (active)
same,Potency,[3],0.418 µM (active)
same,Potency,[8],37.2 µM (active)
same,Potency,[9],20.9 µM (active)
same,Potency,[2],18.7 µM (active) and inactive and 20.6 µM (active)
CN(C)CCOC(c1ccccc1)c1ccccc1,outcome,[1],inactive
same,outcome,[4],inactive
same,Potency,[5],inactive
O=C1N(c2ccccc2)c2ccccc2C1(Cc1ccncc1)Cc1ccncc1,outcome,[1],inactive
same,outcome,[4],inactive
same,Potency,[5],inactive
CC(C)(C)C(=O)Oc1ccc(S(=O)(=O)Nc2ccccc2C(=O)NCC(=O)O)cc1,outcome,[1],inactive
same,outcome,[4],inactive
CN1CCC(=C2c3ccccc3CC(=O)c3sccc32)CC1,outcome,[1],inactive
CS(=O)(=O)Nc1ccc([N+](=O)[O-])cc1Oc1ccccc1,outcome,[1],inactive
Clc1ccccc1C(c1ccccc1)(c1ccccc1)n1ccnc1,outcome,[1],inactive
same,Potency,[2],9.88 µM (active)
Clc1ccc2nsnc2c1NC1=NCCN1,outcome,[1],inactive
same,Potency,[2],inactive
CN(C)C(=N)N=C(N)N,outcome,[1],inactive
same,Potency,[3],inactive
same,IC50 (viability decrease),[6],inactive
same,Potency,[9],inactive
same,outcome,[4],inactive [setting not given]
COc1cc2nc(N(C)CCCNC(=O)C3CCCO3)nc(N)c2cc1OC (centres undefined),outcome,[1],inactive
Clc1ccc(C(c2ccccc2Cl)C(Cl)Cl)cc1 (centres undefined),outcome,[1],inactive
CN(Cc1cnc2nc(N)nc(N)c2n1)c1ccc(C(=O)N[C@@H](CCC(=O)O)C(=O)O)cc1,outcome,[1],inactive
same,Potency,[2],10.3 nM (active) and 37.2 nM (active)
O=C(c1ccc(OCCN2CCCCC2)cc1)c1c(-c2ccc(O)cc2)sc2cc(O)ccc12,outcome,[1],inactive
same,outcome,[4],inactive
same,Potency,[5],inactive
Nc1c2c(nc3ccccc13)CCCC2,outcome,[1],inactive
same,outcome,[4],inactive
same,Potency,[5],inactive
Cc1cn([C@H]2C=C[C@@H](CO)O2)c(=O)[nH]c1=O,outcome,[1],inactive
same,outcome,[4],inactive [at 93.4 µM]
same,Potency,[2],inactive
same,Potency,[5],inactive
CC1(C)O[C@H]2CC(=O)OC[C@]23[C@H]2CC[C@@]4(C)[C@H](c5ccoc5)OC(=O)[C@H]5O[C@]54[C@]2(C)C(=O)C[C@@H]13,outcome,[1],inactive
same,outcome,[4],inactive
same,Potency,[2],inactive
CC(=O)OCC(CCn1cnc2cnc(N)nc21)COC(C)=O,outcome,[1],inactive
same,Potency,[2],inactive
Cn1ccc2cc3c(cc21)CCN3C(=O)Nc1cccnc1,outcome,[1],inactive
same,Potency,[3],inactive
same,outcome,[10],inactive
same,IC50 (viability decrease),[6],inactive
CC(C)NCC(O)c1ccc(O)c(O)c1 (centres undefined),outcome,[1],inactive
CC#C[C@]1(O)CC[C@H]2[C@@H]3CCC4=CC(=O)CCC4=C3[C@@H](c3ccc(N(C)C)cc3)C[C@@]21C,outcome,[1],inactive
same,Potency,[2],23.1 µM (active)
CCCCc1oc2ccccc2c1C(=O)c1cc(I)c(OCCN(CC)CC)c(I)c1,outcome,[1],inactive
same,Potency,[2],inactive
same,Potency,[5],inactive
COC(=O)Nc1nc2ccc(C(=O)c3cccs3)cc2[nH]1,outcome,[1],inactive
same,Potency,[2],6.6 nM (active) and 326 nM (active)
same,Potency,[5],inactive
N[C@@H](Cc1c[nH]c2ccc(O)cc12)C(=O)O,outcome,[1],inactive
same,Potency,[2],inactive
same,Potency,[5],inactive
C[C@@H]1CC(=O)NN=C1c1ccc(NN=C(C#N)C#N)cc1,outcome,[1],inactive
same,Potency,[2],inactive
O=C(c1ccc(F)cc1)C1CCN(CCn2c(=O)[nH]c3ccccc3c2=O)CC1,outcome,[1],inactive
same,Potency,[2],inactive
same,Potency,[5],inactive

# Reference: PubChem BioAssay (NCATS)
